PfHsp90 yeast 2 – reduces growth (ATP signal) of yeast expressing P. falciparum Hsp90; S. cerevisiae expressing PfHsp90, BacTiter-Glo ATP, 48 h; yeast lacking PDR1 and PDR3 efflux regulators; inhibition, % at 9.4 µM; actives 0.32% (n = 310,000); AID 504621;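 active = every replicate shows inhibition above about 80%, whatever the replicate mean, limit read from the data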;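 also: 0% = DMSO neutral controls and 100% = 20 µM radicicol positive controls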
Wnt bcat act – Wnt/beta-catenin pathway activation. Wnt/beta-catenin reporter cell assay, activator, plate reader. activation, % at 9.35 µM. actives 1.2% (n = 300,000). AID 743398; in the data active = activation above about 30%, passing the limit was not always enough;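 also: 0% = neutral control wells and 100% = positive control wells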
MITF act – activators of MITF-driven TRPM1 promoter activity in SK-MEL-5 cells; actives 0.75% (n = 300,000); activation, % at 12.5 µM; SK-MEL-5 TRPM1-promoter luciferase, 24 h; % of positive control, neutral wells = 0; AID 588334;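 active = mean activation of at least 80% with every replicate also reaching 80%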;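 also: 0% = neutral control wells and 100% = parthenolide positive control wells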
MITF TRPM1 inh – inhibitors of MITF-driven TRPM1 promoter in melanoma cells; SK-MEL-5 TRPM1 promoter luciferase, 24 h; inhibition, % at 12.5 µM; actives 0.83% (n = 330,000); AID 488899;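 active = mean inhibition across replicates of 60% or more, whatever share of single replicates reaches that level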
N-glyco inh – blocks N-linked glycosylation in D54 reporter cells; D54 ERlucT glycosylation luciferase reporter, 24 h; percent of 100 nM tunicamycin response; reporter increase, % at 12.5 µM; actives 0.23% (n = 360,000); AID 588692;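 active = mean luciferase reporter signal, scaled so untreated is 0 and the glycosylation-blocking control 100, at or above a set limit in every replicate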;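 also: luciferase carries N-glycosylation sites so blocking glycosylation raises the light; 0% = median of neutral control wells and 100% = median of 100 nM tunicamycin wells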
NSD2 HMT inh – blocks human histone methyltransferase NSD2; inhibition, % at 12.5 µM; NSD2 peptide methylation, AlphaScreen, 120 min; actives 0.54% (n = 310,000); in the data active = inhibition above about 50%
* hit, by the source's call; . = no result given. Rows were chosen to be rich in hits. Some 2.9% of all compounds tested hit in one or more screens of this group.

SMILES	PfHsp90 yeast 2	Wnt bcat act	MITF act	MITF TRPM1 inh	N-glyco inh	NSD2 HMT inh
CC(C)Oc1ccc(CC2(CCc3ccncc3)C(=O)NC(=O)NC2=O)cc1	-15	-4	.	-2	0	21
Cc1ccccc1CN1Cc2cnnn2-c2ccccc2C1C#N (stereo not given)	-19	-7	-96	98*	24	.
CC1CN=C(NC(C)c2ccccc2)S1 (stereo not given)	.	-1	1	1	-2	0
CN1CCN(C(=O)COc2ccc(S(=O)(=O)NC3CCCCC3)cc2Cl)CC1	-4	-2	0	3	-3	-1
C=CCN1C(=O)NC(=O)/C(=C\c2ccc(-c3ccccc3[N+](=O)[O-])o2)C1=O	2	48*	-26	33	5	4
CCCC[N+]1(C)[C@@H]2CC(OC(=O)[C@H](CO)c3ccccc3)C[C@H]1[C@@H]1O[C@@H]12 (stereo not given in full)	-6	-1	-1	1	0	.
CC12CCCCC1=NC(c1ccc(Br)cc1)N2O (stereo not given)	27	.	-10	6	0	0
CC(C)[C@H]1C(=O)O[C@H](C(C)C)C(=O)N(C)[C@@H](C(C)C)C(=O)O[C@H](C(C)C)C(=O)N(C)[C@@H](C(C)C)C(=O)O[C@H](C(C)C)C(=O)N1C	-2	.	-76	78*	-5	.
CC12CC[C@H]3[C@@H](CCC4(O)C[C@H](O)CCC34/C=N/NC(=O)c3ccc(O)cc3)C1(O)CCC2C1=CC(=O)OC1 (stereo not given in full)	-7	-7	12	-12	0	-1
C[C@@H]1CC2(CCCC[N+]2(C)C)C[C@H]1C	-19	-2	5	-2	5	1
COC(/C(C)=C/C=C/C(C)=C/c1coc(C)n1)C(C)C1CC(O)C2(C)OC2C=CC(C)C2CC(CC(=O)O2)CC2OC2C(=O)O1 (stereo not given)	9	-7	.	65*	3	-2
COc1ccc(CC2NCC(O)C2OC(C)=O)cc1 (stereo not given)	-6	-3	-91	91*	-20	.
CCN1/C(=C\C=C\C2=[N+](CC)c3ccccc3C2(C)C)C(C)(C)c2ccccc21	14	.	-102	102*	-7	.
O=C1C=CC(=O)C2C1C1(Cl)C(Cl)=C(Cl)C2(Cl)C1(Cl)Cl (stereo not given)	92*	-3	2	-4	0	-24
C[C@@H]1O[C@@H](O[C@@H]2C=C3CCC4C(CC[C@]5(C)[C@@H](c6ccc(=O)oc6)CC[C@]45O)[C@@]3(C)CC2)[C@H](O)[C@H](O)[C@H]1O (stereo not given in full)	7	-1	-80	82*	-15	.
Cc1cc(N2CCNC[C@@H]2C)ccc1N1CC[C@@H](O)C1	.	1	.	.	.	.
CC(=O)C1CCC2(O)C3CCC4=CC(=O)CCC4(C)C3CCC12C (stereo not given)	23	4	-4	4	0	-2
CCN(CC)c1ccc(/C=C2\C(=O)NC(=S)N(C)C2=O)o1	2	37*	.	-36	-7	2
CCC(=NCc1cc(OC)cc(OC)c1)c1c(O)n(C)c(=O)n(C)c1=O	.	.	-10	10	0	-3
CCOP(=S)(OCC)SCC(=O)NC(C)(CC)C(=O)O (stereo not given)	.	-5	.	-1	1	-13
CCOP(=O)(CCP(=O)(OCC)OCC)OCC.C[CH2][Sn]([Cl])([Cl])[CH2]C	-13	-5	.	85*	2	-2
CCC1(OC(=O)CN)C(=O)OCc2c1cc1n(c2=O)Cc2cc3ccccc3nc2-1 (stereo not given)	-24	.	-79	80*	-10	-2
CCOP(=O)(OCC)OCC	.	-1	-2	2	1	.
COC(=O)C1=C(c2ccccc2)C[C@@H]2CC[C@H]1N2C(=O)NCCNC(C)=O	-5	0	-11	6	3	.
COc1cc(C(=O)N/N=C/C23CC[C@@H](O)CC2(O)CC[C@@H]2[C@@H]3CCC3(C)C(C4=CC(=O)OC4)CCC23O)ccc1O (stereo not given in full)	7	-2	10	-16	4	29
C[C@]12CCC(=O)C[C@@H]1CC[C@@H]1[C@@H]2CC[C@]2(C)[C@@H](O)CC[C@@H]12	.	-1	-10	10	-2	.
